{"source": "PubChem BioAssay AID540259", "about": "(Broad Institute, 2011)", "note": "Entries with a potency or affinity are not part of this list. Values without a mark were called inactive.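 The calls were made as follows: active = cell killing, meaning signal decrease, with fitted half-maximal dose at or below ten times the top valid tested dose; inconclusive = poor fit, or flat curve with 30 to 70% signal loss; inactive = the rest.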", "data": [{"assay": "ATP-based viability loss in HeLa cells – cell-based, CellTiter-Glo luminescence, cherry-pick samples, cytotoxicity control for MITF activator project, dose response (AID 540259);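 also: 0% = DMSO neutral control and -100% = mitoxantrone positive control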", "details": "24 h; series mostly up to 35 µM; activity change, negative = cytotoxicity: at the top concentration", "units": {"activity change, negative = cytotoxicity": "%"}, "values": [{"compound": "O=C(N/N=C/c1ccsc1)c1ccc2c(c1)OCO2", "activity change, negative = cytotoxicity": -0.009}, {"compound": "[O-]/[N+](=C\\C=C\\c1ccccc1)c1ccccc1", "activity change, negative = cytotoxicity": -0.305}, {"compound": "O=C(Nc1cnc2ccccc2c1)N1CCCCC1", "activity change, negative = cytotoxicity": 17}, {"compound": "COc1ccc(-c2cn(CC3CCCCC3)nn2)cc1", "activity change, negative = cytotoxicity": 6.96}, {"compound": "COc1ccc(C(=O)Nc2cc3c4c(c2)CC(=O)N4CCC3)c(OC)c1", "activity change, negative = cytotoxicity": 11.5}, {"compound": "CCC(=O)Nc1sc(C(=O)Nc2ccccc2F)c(C)c1C(=O)OC", "activity change, negative = cytotoxicity": 1.28}, {"compound": "COC(=O)c1ccc(CSC2=NCCS2)cc1", "activity change, negative = cytotoxicity": 9.68}, {"compound": "Cc1ccsc1C(=O)OCc1nnc(-c2ccccc2)o1", "activity change, negative = cytotoxicity": -13.8}, {"compound": "Cc1cccc(-c2nc(C#N)c(NC3CCCCC3)o2)c1", "activity change, negative = cytotoxicity": -1.93}, {"compound": "O=C(N=C1N=C2C=CC=CN2Cc2ccccc21)c1ccc(S(=O)(=O)N2CCCC2)cc1", "activity change, negative = cytotoxicity": 5}, {"compound": "COc1ccc(-n2nc(C(=O)NCC(=O)N3CCN(c4ccccc4)CC3)c3ccccc3c2=O)c(OC)c1", "activity change, negative = cytotoxicity": 1.45}, {"compound": "COC(=O)C(Cc1ccc(O)cc1)N1Cc2ccccc2C1=O", "note": "(stereo unspecified)", "activity change, negative = cytotoxicity": 1.59}, {"compound": "CCC(=O)N1CCc2nc(-c3ccccc3)sc2C1", "activity change, negative = cytotoxicity": 0.697}, {"compound": "COC(=O)c1ccc(N=NN2CCCCC2)cc1", "activity change, negative = cytotoxicity": 5.75}, {"compound": "Clc1ccc(-n2nnc(-c3cccnc3Cl)n2)cn1", "activity change, negative = cytotoxicity": 5.34}, {"compound": "Cc1ccc(CSc2ccc(-c3cccs3)nn2)cc1", "activity change, negative = cytotoxicity": 12.1}, {"compound": "N/C(=N\\OC(=O)C1CCCCC1)c1cccc(Br)c1", "activity change, negative = cytotoxicity": 17.7}, {"compound": "CC(C)(C)c1ccc(C(=O)Nc2ccc(F)cc2)s1", "activity change, negative = cytotoxicity": 15.4}, {"compound": "COc1ccc(C(=O)NCCn2ccc3ccccc32)cc1", "activity change, negative = cytotoxicity": 10.6}, {"compound": "Cc1ccc(/C=N/Nc2ccc(Cl)nn2)cc1", "activity change, negative = cytotoxicity": 3.79}, {"compound": "CCN(CC)CC(=O)Nc1scc2c1c(=O)oc1ccccc12", "activity change, negative = cytotoxicity": 5.03}, {"compound": "COc1ccc2cc(C(N)=O)c(=Nc3ccccc3)oc2c1", "activity change, negative = cytotoxicity": -8.23}, {"compound": "CCc1nc2oc3ccccc3c(=O)c2cc1C(=O)OC", "activity change, negative = cytotoxicity": -3.48}, {"compound": "CC(C)C(=O)Nc1cccc(C(=O)Nc2nnc(C(C)C)s2)c1", "activity change, negative = cytotoxicity": 10.2}, {"compound": "COC(=O)c1cn(CC(=O)NCc2cccs2)c2ccccc12", "activity change, negative = cytotoxicity": 21.6}, {"compound": "COc1ccc(N=C(C)c2sc3ccccc3c2O)cc1", "activity change, negative = cytotoxicity": 0.743}, {"compound": "CCCCC(=O)Nc1sc2c(c1C#N)CC(C)(C)OC2", "activity change, negative = cytotoxicity": 4.44}, {"compound": "COc1ccc2oc(=O)c(C(=O)N3CCN(c4ccccc4C)CC3)cc2c1", "activity change, negative = cytotoxicity": 6.89}, {"compound": "Cc1cc(C(=O)Cn2nc(C(=O)O)c3ccccc3c2=O)c(C)n1CC(F)(F)F", "activity change, negative = cytotoxicity": 7.32}, {"compound": "Cc1ccc(/C=N/N2C(=O)c3ccccc3NC2c2ccc(C)cc2)cc1", "note": "(stereo unspecified)", "activity change, negative = cytotoxicity": -11.9}, {"compound": "COc1ccc(-c2csc(N(C)C(=O)c3cccs3)n2)cc1", "activity change, negative = cytotoxicity": -2.71}, {"compound": "COc1ccc(/C=C2\\SC(=O)N(CCNC(=O)C3CC4C=CC3C4)C2=O)cc1", "note": "(stereo unspecified)", "activity change, negative = cytotoxicity": -3.98}, {"compound": "CCS(=O)(=O)Nc1ccc(C(=O)NCCSc2ccccc2)cc1", "activity change, negative = cytotoxicity": -0.036}, {"compound": "COc1ccc(NC(=S)c2ccccc2)cc1", "activity change, negative = cytotoxicity": 2.2}, {"compound": "CC(=O)Nc1ccc2c(c1)ncn2-c1ccccc1", "activity change, negative = cytotoxicity": 16.7}, {"compound": "COc1ccc2sc(NCc3ccccc3)nc2c1", "activity change, negative = cytotoxicity": 0.849}]}]}
